A short description of assay [1]: HepG2 liver cancer cell viability effects, profiling panel, resazurin fluorescence, 24 h, PK04 Diversity Set (AID 1172). Note: test concentration not given here. The conditions noted are these: higher = more signal. Background: Resazurin is reduced to fluorescent resorufin, in cell work by metabolically active cells.
Assay [2] in a line: basal S. cerevisiae growth modulation, no modifier, primary screen, OD600, strain BY4716, 24 h, basal condition (AID 1173). The conditions noted are these: OD600, 24 h, higher = more signal, called active from +8 up or from −8 down.
Assay [3] is described as follows: MM1S myeloma cell viability, profiling panel, resazurin fluorescence, basal, 24 h, PK04 Diversity Set (AID 1174).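 Note: MM1S multiple myeloma cell line; test concentration not given here.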 The conditions noted are these: higher = more signal, called active from +8 up or from −8 down.
In assay [4] the target is Dihydroorotate dehydrogenase (quinone), mitochondrial (Plasmodium falciparum (isolate 3D7)) (UniProt Q08210). The experiment in a line: PfDHODH enzyme inhibitors, primary screen, biochemical, C-terminal His tag, absorbance 600 nm (AID 1175).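 Note: recombinant parasite enzyme with a five histidine tag at its C terminus; test concentration not given here.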 The conditions noted are these: DCIP absorbance 600 nm, higher = more signal, called active from +8 up or from −8 down.
Chain of Dihydroorotate dehydrogenase (quinone), mitochondrial (Plasmodium falciparum (isolate 3D7)) (Q08210 whole entry, looked up): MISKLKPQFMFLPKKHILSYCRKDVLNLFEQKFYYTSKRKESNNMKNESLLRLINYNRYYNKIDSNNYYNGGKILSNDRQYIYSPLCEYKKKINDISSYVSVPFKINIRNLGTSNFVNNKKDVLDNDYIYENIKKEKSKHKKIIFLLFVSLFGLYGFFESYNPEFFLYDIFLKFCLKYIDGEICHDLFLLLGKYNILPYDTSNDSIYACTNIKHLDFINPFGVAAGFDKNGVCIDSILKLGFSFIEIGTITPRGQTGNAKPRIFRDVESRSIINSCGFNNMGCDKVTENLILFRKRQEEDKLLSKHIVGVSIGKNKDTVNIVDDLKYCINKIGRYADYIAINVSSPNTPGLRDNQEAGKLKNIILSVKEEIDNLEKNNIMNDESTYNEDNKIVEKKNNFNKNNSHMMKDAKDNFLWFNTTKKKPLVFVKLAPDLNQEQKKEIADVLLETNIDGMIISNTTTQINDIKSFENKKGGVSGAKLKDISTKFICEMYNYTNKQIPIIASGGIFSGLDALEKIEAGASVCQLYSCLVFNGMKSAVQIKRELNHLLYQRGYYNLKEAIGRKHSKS
The nature of assay [5]: P. aeruginosa biofilm formation inhibitors, primary screen, strain PAO1, LB-PBS medium, absorbance 600 nm (AID 1176). Note: test concentration not given here. The conditions noted are these: P. aeruginosa PAO1 growth/biofilm, A600, 12 h; higher = more signal.
A short description of assay [6]: S. cerevisiae RM11-1a growth modifiers, primary screen, strain RM11-1a, OD600, basal, 24 h (AID 1177).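 Note: cultures grown under basal conditions with no added stressor; test concentration not given here.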 The note with it: OD600, 24 h, higher = more signal, called active from +8 up or from −8 down.
The nature of assay [7]: E. coli acrAB mutant growth effects, primary screen, E. coli filamentation inducers, strain DRC39, OD650, 24 h (AID 1178).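 Note: growth measured as culture turbidity by optical density at 650 nm; test concentration not given here.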 The note with it: higher = more signal, called active from +8 up or from −8 down.
The nature of assay [8]: E. coli acrAB mutant growth effects, primary screen, E. coli filamentation inducers, strain DRC39, OD650, 48 h (AID 1179).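 Note: screen aims at cell division blockers that make cells filament.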 The conditions noted are these: E. coli DRC39 delta-acrAB growth, higher = more signal, called active from +8 up or from −8 down.
The nature of assay [9]: RPMI8226 myeloma cell viability, profiling panel, resazurin fluorescence, basal, 24 h, PK04 Diversity Set (AID 1180).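 Note: RPMI8826 multiple myeloma cell line at 5000 cells per well; test concentration not given here.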 The conditions noted are these: higher = more signal.
Assay [10] addresses E3 ubiquitin-protein ligase XIAP (Homo sapiens) (UniProt P98170). The experiment in a line: XIAP binders, primary screen, biophysical, small-molecule microarray, fluorescence 635 nm (AID 1181).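 Note: score merges 667 nm emission and signal to noise over triplicate slides.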 The note with it: small-molecule microarray binding, higher = more signal.

The structures appear in SMILES notation. Activity calls are given as the source filed them. Unless noted, the rule behind the calls is not given here.

Chain of E3 ubiquitin-protein ligase XIAP (Homo sapiens) (P98170 whole entry, looked up): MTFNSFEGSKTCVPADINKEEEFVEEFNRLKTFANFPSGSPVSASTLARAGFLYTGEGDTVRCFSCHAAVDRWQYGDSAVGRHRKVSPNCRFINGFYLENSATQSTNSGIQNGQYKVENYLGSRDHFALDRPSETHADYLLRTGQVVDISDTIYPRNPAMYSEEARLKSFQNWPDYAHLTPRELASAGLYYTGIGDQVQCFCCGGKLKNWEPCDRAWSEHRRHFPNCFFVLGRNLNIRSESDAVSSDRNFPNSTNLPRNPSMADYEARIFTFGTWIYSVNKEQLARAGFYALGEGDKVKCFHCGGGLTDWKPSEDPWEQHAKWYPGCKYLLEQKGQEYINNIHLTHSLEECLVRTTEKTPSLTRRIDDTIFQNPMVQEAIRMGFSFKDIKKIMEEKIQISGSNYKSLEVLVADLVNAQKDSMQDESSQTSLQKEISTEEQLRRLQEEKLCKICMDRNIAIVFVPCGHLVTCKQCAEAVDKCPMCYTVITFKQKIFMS

Regarding `O=C1OCCC=C[C@H]2OC34C=CCN(Cc5ccccc5)C(=O)[C@H]3N(CCCCCCO)C(=O)[C@@H]4C12` (stereo not given in full), the z-score was 1.83 in assay [1]; 0.0187 (inactive) in assay [2]; 0.654 (inactive) in [3]; -0.208 (inactive) in [5]; 0.589 (inactive) in assay [6]; 0.759 (inactive) in assay [7]. Also, the z-score was 0.653 (inactive) in assay [8] and 0.183 in [9]. Also, the composite z-score was 0.261 (inactive) in assay [4] and -0.0918 in [10].

`COc1ccc(CCNC(=O)[C@@]2(Sc3ccc(C)cc3)CC(=O)N(Cc3ccccc3Cl)[C@@H]2c2ccc(CO)cc2I)cc1`: the z-score in [1] was 0.254; in assay [2], -4.37 (inactive); in assay [3], -2.75 (inactive); in assay [5], 0.379 (inactive); in [6], -1.37 (inactive); in assay [7] it was 0.853 (inactive). Also, the z-score in assay [8] was 1.36 (inactive); in assay [9] it was -1.71. For the same compound, the figures for the composite z-score in [4] and in assay [10] were -0.725 (inactive) and 0.0512, respectively.

In the case of `NCCCCCNC(=O)[C@H]1C[C@H]2C(=O)NCC(=O)N2[C@H]1c1cccc(OCCO)c1`, the z-score in [1] is 0.871; in assay [2], -0.0725 (inactive); in assay [3] it was 0.998 (inactive); in [5] it was -0.242 (inactive); in assay [6], 0.0993 (inactive); in assay [7] it was 1.07 (inactive). The z-score is 1.23 (inactive) in assay [8] and 0.616 in [9]. The values for the composite z-score in assay [4] and in assay [10] were -0.355 (inactive) and -0.119, respectively.

As to `CC(C)N1C(=O)C[C@@](C(=O)NCc2ccccc2)(c2ccc([N+](=O)[O-])cc2)[C@H]1c1ccc(CO)cc1`, the z-score is 0.222 in assay [1]; -0.228 (inactive) in assay [2]; 0.0372 (inactive) in assay [3]; -0.0528 (inactive) in assay [5]; 0.131 (inactive) in assay [6]; 0.531 (inactive) in assay [7]. For the same compound, the z-score is 1.23 (inactive) in [8] and 1.26 in assay [9]. Further, the composite z-score in [4] was 0.41 (inactive); in assay [10], -0.0543.

In the case of `CC(C)C[C@@H]1NC(=O)[C@H]2C[C@@H](C(=O)NCCCCCNC(=O)CS)[C@@H](c3cccc(OCCO)c3)N2C1=O`, the z-score in assay [1] is 0.265; in [2], -0.45 (inactive); in [3] it was -0.229 (inactive); in [5], 0.326 (inactive); in assay [6], -0.0734 (inactive); in [7], 0.346 (inactive). In addition, the z-score in [8] is -0.663 (inactive); in assay [9], -0.492. The figures for the composite z-score in assay [4] and in assay [10] were 0.0225 (inactive) and 0.379, respectively.

Consider `C=CCC(OC(C)=O)[C@@H]1[C@@H](N(Cc2ccc(-c3ccccc3)cc2)C(=O)Cc2ccc(F)cc2)c2cc(OCCCO)ccc2N1C(=O)c1ccc2ccccc2n1` (stereo not given in full), for which the z-score in assay [1] is 1.29; in assay [2], -0.186 (inactive); in assay [3] it was 1.08 (inactive); in assay [5], -0.619 (inactive); in [6], -0.452 (inactive); in assay [7], 0.918 (inactive). In addition, the results for the z-score in assay [8] and in assay [9] were 0.761 (inactive) and 0.893, respectively. Besides, the composite z-score is -0.203 (inactive) in assay [4] and 0.103 in [10].

With `O=C1[C@]2(CO)C=C(Br)[C@@H](C[C@@H]2c2ccccc2)[C@@]12CO2`, the z-score in assay [1] was 1.09; in [2] it was -4.57 (inactive); in assay [3], -0.0768 (inactive); in assay [5], -0.884 (inactive); in assay [6] it was 0.184 (inactive); in [7] it was 0.613 (inactive). Also, the z-score in [8] was 0.585 (inactive); in assay [9], -0.333. Further, the results for the composite z-score in [4] and in assay [10] were -0.172 (inactive) and -0.102, respectively.

Take `O=C1O[C@@H](c2ccccc2)[C@@H](c2ccccc2)N2[C@@H](c3ccc(OCCO)cc3)[C@]3(C(=O)Nc4ccccc43)[C@@H](C(=O)Nc3nc4ccccc4s3)[C@H]12`: the z-score in assay [1] was -0.489; in [2] it was 0.0135 (inactive); in assay [3], -1.52 (inactive); in assay [5] it was 3.18 (inactive); in [6], 1.97 (inactive); in [7], -0.595 (inactive). The figures for the z-score in [8] and in assay [9] were 0.29 (inactive) and -1.55, respectively. The composite z-score in assay [4] is -0.308 (inactive); in [10] it was 0.148.

Take `CC(C)N1C(=O)c2ccccc2[C@@H](C(=O)NCCCN(C)C)[C@@H]1c1ccc(CO)cc1`: the z-score was -0.456 in assay [1]; -0.725 (inactive) in assay [2]; -0.0365 (inactive) in [3]; -0.273 (inactive) in [5]; 0.625 (inactive) in assay [6]; -0.315 (inactive) in assay [7]. For the same compound, the results for the z-score in assay [8] and in assay [9] were -0.621 (inactive) and 0.764, respectively. In addition, the figures for the composite z-score in [4] and in assay [10] were 0.465 (inactive) and 0.013, respectively.

For `C=CCOC(=O)[C@H]1[C@@H]2C(=O)O[C@@H](c3ccccc3)[C@@H](c3ccccc3)N2[C@@H](c2ccc(OCCOC(=O)[C@@H]3C[C@@H]4C(=O)N5CCC[C@H]5C(=O)N4[C@@H]3c3ccc(O)cc3)cc2)[C@]12C(=O)Nc1ccccc12`, the z-score in assay [1] was 0.196; in assay [2], 0.865 (inactive); in [3], 0.841 (inactive); in assay [5], 0.957 (inactive); in [6], 2.73 (inactive); in assay [7], 0.468 (inactive). Besides, the figures for the z-score in [8] and in assay [9] were 0.971 (inactive) and 1.71, respectively. In addition, the composite z-score was -0.379 (inactive) in assay [4] and 0.224 in assay [10].

Consider `COc1ccc(C(O)C2C=CC3C(=O)NC(=O)C3N2Nc2ccccn2)cc1OCc1ccccc1` (stereo not given), for which the z-score in assay [1] was -0.8; in assay [2], 0.481 (inactive); in assay [3], -0.581 (inactive); in assay [5], 1.48 (inactive); in [6] it was 0.18 (inactive); in [7], -0.855 (inactive). The z-score in assay [8] was 0.145 (inactive); in assay [9], -1.87. Further, the composite z-score in assay [4] was 1.58 (inactive); in assay [10], 0.578.

On to `CN1C=C(C(=O)OCCS(C)(=O)=O)C(C(=O)OCCS(C)(=O)=O)=CC(CCCO)=CC1C1CC1` (stereo not given), for which the z-score in assay [1] was 0.427; in [2] it was -2.11 (inactive); in assay [3] it was -0.16 (inactive); in assay [5], -0.353 (inactive); in [6], -0.558 (inactive); in [7], 1.38 (inactive). Further, the z-score was 1.29 (inactive) in assay [8] and 0.0101 in [9]. For the same compound, the composite z-score in assay [4] was -1.23 (inactive); in assay [10], -0.366.

On to `CC(=CC1CCCCC1)[C@@H](NC(=O)c1ccc(C(F)(F)F)cc1)c1ccc(-c2ccccc2)cc1`, for which the z-score in assay [1] was 0.0536; in [2], 1.08 (inactive); in [3] it was -0.549 (inactive); in assay [5], 1.31 (inactive); in assay [6], 0.088 (inactive); in [7], -1.16 (inactive). In addition, the values for the z-score in assay [8] and in assay [9] were -0.822 (inactive) and -0.18, respectively. Besides, the results for the composite z-score in assay [4] and in [10] were -0.468 (inactive) and -0.115, respectively.

The record behind these values is PubChem BioAssay.
